These results are taken from PubChem BioAssay (NCATS).

Results filed as inconclusive are left out. Activity calls are given as the source filed them. Unless noted, how the calls were made is not given here.

Assay [1] is described as follows: qHTS Assay for Identifying Gametocytocidal Compounds (AID 743244; active means well fitted curve in the direction sought with a large enough effect; an effect the other way counts as inactive or inconclusive; further: potency means the concentration at half of the fitted maximal effect;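 on max response: on the % scale 0 is the no-effect control and ±100 the full control effect; actives lower the fluorescent signal which means gametocytes are killed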). Conditions: P. falciparum 3D7 stage III-V gametocytes, alamarBlue, 72 h; max response: stronger effect = lower value. Summed up:
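Fluorescence at Ex 525/Em 598 nm, recorded 24 h after alamarBlue addition, reports residual metabolic activity of 3D7 gametocytes (stages III–V) following 72 h compound exposure at 37 °C, 5% CO2.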
A general note: qHTS replaces the single test concentration by a dilution series.

A short description of assay [2]: qHTS profiling for inhibitors of Plasmodium falciparum (3D7) proliferation (AID 743322).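 Further: infected erythrocytes exposed to compound for 72 h before lysis; 100% = DMSO vehicle wells and 0% = 0.29 µM artemisinin.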 The conditions noted are these: P. falciparum 3D7 proliferation; at 28.7 µM (top of the series) unless noted. In outline:
(§1)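 Erythrocytes infected with P. falciparum (0.3% parasitemia, 2.5% hematocrit) incubated with compounds 72 h at 37 C, 5% CO2. Lysis with saponin/Triton buffer containing SYBR Green I, overnight at room temperature in the dark; DNA fluorescence (485/535 nm) normalised to 0.29 uM artemisinin and DMSO.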

Assay [3] can be described thus: qHTS profiling for inhibitors of Plasmodium falciparum (DD2) proliferation (AID 743323). The conditions noted are these: lower = more inhibition; at 28.7 µM (top of the series) unless noted. Summed up:
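SYBR Green fluorescence (ex 485, em 535 nm) of lysed cultures gives parasite DNA content; wells normalized to artemisinin (0.29 uM) and DMSO controls. Infected red cells: 0.3% parasitemia, 2.5% hematocrit, 72 h, 37 C.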

A short description of assay [4]: qHTS profiling of the MIPE4 collection as inhibitors of Plasmodium falciparum (3D7) proliferation (AID 743344).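 Further: scaled between DMSO vehicle wells and 0.29 µM artemisinin as full inhibition.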 The conditions noted are these: P. falciparum 3D7 in erythrocytes, SYBR Green DNA fluorescence, 72 h; at 28.5 µM (top of the series) unless noted. In outline: as §1
Assay [5] in a line: qHTS profiling of the MIPE4 collection as inhibitors of Plasmodium falciparum (DD2) proliferation (AID 743345). The conditions noted are these: P. falciparum Dd2 in erythrocytes, SYBR Green DNA, 72 h; at 28.5 µM (top of the series) unless noted. Summed up: as §1
Assay [6] is described as follows: qHTS profiling of the MIPE4 collection as inhibitors of Plasmodium falciparum (DD2) proliferation (Rep 2) (AID 743346). Conditions: P. falciparum Dd2 in erythrocytes, SYBR Green DNA, 72 h; at 28.5 µM (top of the series) unless noted. In outline: as §1
The nature of assay [7]: qHTS profiling of the MIPE4 collection as inhibitors of Plasmodium falciparum (HB3) proliferation (AID 743347).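 Further: plate controls were DMSO vehicle wells for no effect and artemisinin wells for full effect.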 The conditions noted are these: P. falciparum HB3 in erythrocytes, SYBR Green DNA, 72 h; at 28.5 µM (top of the series) unless noted. Summed up:
as §1

A short description of assay [8]: High-throughput drug toxicity screening in the BPDCN cell line Gen2.2 (AID 1224824).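 Further: cells exposed to compounds for 48 h before reading.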 Conditions: Gen2.2 BPDCN cells; at 45.8 µM (top of the series) unless noted. In outline:
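Readout is ATP luminescence from Gen2.2 cells after two days of drug exposure in serum-containing medium at 37 °C. Values express percent activity, with vehicle defining full signal and 9.2 uM bortezomib defining zero.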

A short description of assay [9]: High-throughput drug toxicity screening in the BPDCN cell line Cal-1 (AID 1224825). The conditions noted are these: Cal-1 BPDCN cell viability, qHTS; at 45.8 µM (top of the series) unless noted. Summed up:
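Cal-1 cells, 500 per well in phenol-red-free RPMI with 10% FBS, exposed to compounds for 48 hours at 37C, 5% CO2. Viability read by CellTiter-Glo luminescence; percent activity normalized to DMSO (100%) and 9.2 uM bortezomib final (0%).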

Assay [10] is described as follows: qHTS assay for measurement of the activity of small molecule inhibitors on Zika virus induced Caspase-3 activity in human iPSC derived neural progenitor cells (hNPCs) (AID 1224857; active means well fitted curve in the direction sought with a large enough effect; an effect the other way counts as inactive or inconclusive; further: % of control where 0% means no effect; nearly all actives have a fitted effect of over 65% in size). In outline:
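Zika virus (2 FFU/cell) infection of human iPSC-derived NPCs, 6 h, following 1 h compound preincubation. Read-out: Caspase-Glo 3/7 luminescence.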

Assay [11] can be described thus: qHTS assay for measurement of the activity of small molecule inhibitors on Zika virus induced Caspase-3 activity in human astrocytoma cells (AID 1224859; active means well fitted curve in the direction sought with a large enough effect; an effect the other way counts as inactive or inconclusive;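 further: plate controls were ZIKV-infected untreated cells for no effect and uninfected cells for full effect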). In outline:
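Caspase activation in ZIKV-infected SNB-19 cells (2 FFU/cell, 6 h) measured by Caspase-Glo 3/7 luminescence after 30 min RT; compound pre-incubated 1 h; normalised to uninfected and infected controls.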

Assay [12] can be described thus: qHTS Screen of the MIPE 4.0 Collection Against Ewings Sarcoma (RDES) (AID 1259252; active means well fitted curve in the direction sought with a large enough effect; an effect the other way counts as inactive or inconclusive; further: nearly all actives have a fitted effect of over 35% in size; further: potency means the concentration at half of the fitted maximal effect). In outline:
(§2)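 Viability screen: 48 h incubation at 37C, 95% humidity, 5% CO2 with serially titrated compound, followed by CellTiter-Glo readout.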

Assay [13] in a line: qHTS profiling for inhibitors of Plasmodium falciparum (HB3) proliferation (AID 743324; active means well fitted curve in the direction sought with a large enough effect; an effect the other way counts as inactive or inconclusive;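 further: 100% = DMSO vehicle wells and 0% = artemisinin-treated control wells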). Conditions: Plasmodium falciparum HB3 blood-stage proliferation; at 28.7 µM (top of the series) unless noted. In outline:
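P. falciparum HB3 grown in erythrocytes (0.3% parasitemia, 2.5% hematocrit final) with compound for 72 h at 37 C, 5% CO2. Parasite DNA detected by SYBR Green after saponin/triton lysis overnight; normalized to 0.29 uM artemisinin and DMSO.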

Assay [14] in a line: qHTS Screen of the MIPE 4.0 Collection Against Ewings Sarcoma (EW8) (AID 1259255; active means well fitted curve in the direction sought with a large enough effect; an effect the other way counts as inactive or inconclusive;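 further: 100% = DMSO-treated cells and 0% = medium-only wells without cells; nearly all actives have a fitted effect of over 35% in size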). Summed up: as §2

In the case of `O=C(NOC[C@H](O)CO)c1ccc(F)c(F)c1Nc1ccc(I)cc1F`, in assay [1], the max response was 24.9% (inactive). Moreover, the remaining parasite growth % (stronger effect = lower value) in [2] was determined as 106%. The molecule also displayed an activity, percent of control in assay [3] of 98.3%. In assay [4], this molecule registered a parasite growth, % of DMSO control of 86.4%. The parasite growth remaining, % of DMSO control (lower = more inhibition) in assay [5] is 102%. The parasite growth, % of control (lower = inhibition) in assay [6] came out at 95.7%. Further, in [7], the growth, % of control turned out to be 97.2%. Moreover, the cell viability, % of control (lower = more cytotoxic) in assay [8] stood at 14.5%. Moreover, the viability (% of control) in assay [9] was 41.6%. Besides, the Potency entry in [10] and in [11] was “inactive” in each case. For the same molecule, the Potency in assay [12] was 23.5 µM (active).
For `COc1ccc(CCN2CCN(CCCc3ccccc3)CC2)cc1OC`, the max response in assay [1] was -5.52% (inactive). Moreover, the remaining parasite growth % (stronger effect = lower value) in assay [2] is 9.47%. Moreover, in [3], the activity, percent of control was 65.7%. In addition, in assay [4], the parasite growth, % of DMSO control is 28.6%. In assay [5], the parasite growth remaining, % of DMSO control (lower = more inhibition) turned out to be 95.6%. The parasite growth, % of control (lower = inhibition) in assay [6] was determined as 30%. The growth, % of control in assay [7] is 21.1%. Moreover, the cell viability, % of control (lower = more cytotoxic) in assay [8] was 340%. Besides, the viability (% of control) in assay [9] is 64.5%. Besides, the Potency entry in assay [10], in assay [11] and in assay [12] was “inactive” each time.
Turning to `CNCc1ccc(-c2[nH]c3cc(F)cc4c3c2CCNC4=O)cc1`, in [1], the Potency is 29.6 µM (active). Moreover, the remaining parasite growth % (stronger effect = lower value) in assay [2] was 28.7%. Further, in assay [3], the activity, percent of control was found to be 77.5%. The molecule further yielded a remaining proliferation (% of control), lower = more inhibition in [13] of 54%. The same molecule displayed a parasite growth, % of DMSO control in [4] of 47.4%. Besides, the parasite growth remaining, % of DMSO control (lower = more inhibition) in assay [5] turned out to be 85%. Moreover, the parasite growth, % of control (lower = inhibition) in assay [6] was determined as 51.1%. In assay [7], the growth, % of control came to 18.7%. Besides, the cell viability, % of control (lower = more cytotoxic) in assay [8] was determined as 80.5%. The viability (% of control) in [9] was 15.1%. Also, the Potency entry in assay [10] and in [11] was “inactive” throughout.
As to `CN(C)c1ccc(C2Nc3ccc4ccccc4c3C3=C2C(=O)CC(C)(C)C3)cc1Br` (configuration not stated), in assay [1], the max response is -26.5% (inactive). The remaining parasite growth % (stronger effect = lower value) in assay [2] worked out at 2.48%. Moreover, in [3], the activity, percent of control was determined as 6.15%. In addition, the remaining proliferation (% of control), lower = more inhibition in assay [13] was 1.79%. Besides, the parasite growth, % of DMSO control in assay [4] came to 28.5%. In [5], the parasite growth remaining, % of DMSO control (lower = more inhibition) worked out at 15%. Further, in assay [6], the parasite growth, % of control (lower = inhibition) came out at 33.7%. This molecule also gave a growth, % of control in [7] of 78%. Besides, the cell viability, % of control (lower = more cytotoxic) in assay [8] amounted to 119%. Moreover, the viability (% of control) in assay [9] was determined as 111%. Also, the Potency result in [10], in [11] and in assay [14] was “inactive” each time.
For `NC(=O)C1CCCc2c1[nH]c1ccc(Cl)cc21` (configuration not stated), the max response in [1] was 9.85% (inactive). The remaining parasite growth % (stronger effect = lower value) in [2] is 100%. The same molecule showed an activity, percent of control in assay [3] of 94.6%. Also, the remaining proliferation (% of control), lower = more inhibition in [13] came out at 95%. The parasite growth, % of DMSO control in assay [4] was found to be 92%. Further, the parasite growth remaining, % of DMSO control (lower = more inhibition) in assay [5] is 112%. Besides, the parasite growth, % of control (lower = inhibition) in [6] worked out at 145%. For the same molecule, the cell viability, % of control (lower = more cytotoxic) in assay [8] came to 67%. The viability (% of control) in [9] was determined as 67.2%. In addition, the Potency result in assay [10], in assay [11] and in [14] was “inactive” each time. Besides, the Potency in assay [12] was 6.62 µM (active).
